Data taken from the supplement of paper PMC6089552.
About 300 (9.4%) of roughly 3,200 compounds showed activity. The list comes from a sample in which actives are over-represented; it also holds similar structures and randomly drawn compounds.

Test system: A673/TR/shEF
Assay: cell viability (LOESS-normalised, relative to median of negative controls) (log2 ratio); higher = more viable cells (less compound effect), active = hit call of the paper (over 3 MAD below the median)
Conditions: treatment time: 72 h
Method in brief: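 For three days, A673/TR/shEF Ewing sarcoma cells in 384-well plates (1,500 per well) were treated with library compounds at two or more concentrations or with DMSO controls, after doxycycline had been added or withheld 24 h beforehand to induce EWS-FLI1 shRNA knockdown. Viability was read by CellTiter-Glo luminescence on an Envision reader. The data were LOESS-corrected per plate, divided by the median of negative controls and log2-transformed.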

[1] = 0.25 µM, library screen: screen1, EWS-FLI1 expression: high (no doxycycline)
[2] = 0.25 µM, library screen: screen1, EWS-FLI1 expression: low (doxycycline-induced shRNA knockdown)
[3] = 2.5 µM, library screen: screen1, EWS-FLI1 expression: high (no doxycycline)
[4] = 2.5 µM, library screen: screen1, EWS-FLI1 expression: low (doxycycline-induced shRNA knockdown)
[5] = 0.25 µM, library screen: screen2, EWS-FLI1 expression: high (no doxycycline)
[6] = 0.25 µM, library screen: screen2, EWS-FLI1 expression: low (doxycycline-induced shRNA knockdown)
[7] = 2.5 µM, library screen: screen2, EWS-FLI1 expression: high (no doxycycline)
[8] = 2.5 µM, library screen: screen2, EWS-FLI1 expression: low (doxycycline-induced shRNA knockdown)
[9] = 0.103 µM, library screen: screen3, EWS-FLI1 expression: high (no doxycycline)
[10] = 0.103 µM, library screen: screen3, EWS-FLI1 expression: low (doxycycline-induced shRNA knockdown)
[11] = 0.308 µM, library screen: screen3, EWS-FLI1 expression: high (no doxycycline)
[12] = 0.308 µM, library screen: screen3, EWS-FLI1 expression: low (doxycycline-induced shRNA knockdown)
[13] = 0.926 µM, library screen: screen3, EWS-FLI1 expression: high (no doxycycline)
[14] = 0.926 µM, library screen: screen3, EWS-FLI1 expression: low (doxycycline-induced shRNA knockdown)
[15] = 2.8 µM, library screen: screen3, EWS-FLI1 expression: high (no doxycycline)
[16] = 2.8 µM, library screen: screen3, EWS-FLI1 expression: low (doxycycline-induced shRNA knockdown)
[17] = 8.3 µM, library screen: screen3, EWS-FLI1 expression: high (no doxycycline)
[18] = 8.3 µM, library screen: screen3, EWS-FLI1 expression: low (doxycycline-induced shRNA knockdown)
[19] = 25 µM, library screen: screen3, EWS-FLI1 expression: high (no doxycycline)
[20] = 25 µM, library screen: screen3, EWS-FLI1 expression: low (doxycycline-induced shRNA knockdown)

Measured: cell viability (log2)

COc1ccc(CN2CCN(Cc3ccc(OC)c(OC)c3OC)CC2)c(OC)c1
inactive: [1] 0.0664 | [2] 0.0443 | [3] 0.0638 | [4] 0.0995

Cc1ccc(S(=O)(=O)N[C@@H](Cc2ccccc2)C(=O)CCl)cc1
inactive: [5] 0.00163 | [6] 0.0223 | [7] 0.0887 | [8] 0.111

O=C(N[C@@H](Cc1ccccc1)C(=O)CCl)OCc1ccccc1
active: [7] -0.218
inactive: [5] 0.163 | [6] 0.156 | [8] 0.0216

CC(C)[C@H](NC(=O)OCc1ccccc1)C(=O)N[C@H](C=O)Cc1ccccc1
inactive: [5] 0.0586 | [6] 0.0917 | [7] 0.108 | [8] 0.155

C[N+]1(C)[C@@H]2CC(OC(=O)C(O)(c3cccs3)c3cccs3)C[C@H]1[C@@H]1O[C@@H]12 (stereo partly specified)
inactive: [9] -0.0419 | [10] -0.0363 | [11] -0.000855 | [12] 0.0413 | [13] 0.0247 | [14] 0.0262 | [15] 0.0531 | [16] 0.0434 | [17] 0.0573 | [18] 0.11 | [19] 0.0805 | [20] 0.115

Cc1occc(=O)c1C=CO
inactive: [1] 0.064 | [2] 0.0191 | [3] 0.188 | [4] 0.0363

CC1(C)S[C@@H]2[C@H](NC(=O)[C@H](N)c3ccc(O)cc3)C(=O)N2[C@H]1C(=O)O
active: [19] -0.676
inactive: [9] 0.0884 | [10] 0.104 | [1] 0.0883 | [2] 0.0656 | [11] -0.0334 | [12] 0.0742 | [13] 0.0733 | [14] 0.103 | [3] 0.14 | [4] 0.178 | [15] -0.017 | [16] 0.0291 | [17] 0.0293 | [18] 0.106 | [20] -0.0237

CC1(C)S[C@@H]2[C@H](NC(=O)[C@H](N)c3ccccc3)C(=O)N2[C@H]1C(=O)O
inactive: [1] 0.0882 | [2] 0.14 | [3] 0.142 | [4] 0.206

CC1(C)S[C@@H]2[C@H](NC(=O)C(C(=O)O)c3ccccc3)C(=O)N2[C@H]1C(=O)O (stereo partly specified)
inactive: [1] 0.137 | [2] 0.0878 | [3] 0.243 | [4] 0.131

CC(=O)N1CCC[C@H]1C(=O)O
inactive: [1] 0.138 | [2] 0.0212 | [3] 0.184 | [4] 0.0486

C=C1c2cc(OC)ccc2NC(=O)N1c1ccccc1
inactive: [1] 0.0622 | [2] 0.09 | [3] 0.104 | [4] 0.0838

CC(C)NC[C@H](O)c1ccc(O)c(O)c1
inactive: [5] 0.15 | [6] 0.0965 | [7] 0.0541 | [8] 0.0273

COC(=O)C[C@H]1C(C)(C)[C@@H](OC(C)=O)[C@@H]2CC3=C4CC(=O)O[C@@H](c5ccoc5)[C@]4(C)CC[C@@H]3[C@@]1(C)C2=O
inactive: [1] 0.0358 | [2] 0.0144 | [3] 0.0778 | [4] 0.108

COc1cc(/C=C/CO)ccc1O
inactive: [1] 0.0482 | [2] 0.111 | [3] 0.0791 | [4] 0.0869

COc1cc(O)cc(/C=C/c2ccccc2)c1
inactive: [1] 0.0443 | [2] 0.0713 | [3] 0.167 | [4] 0.125

O=c1cc(O)cc(/C=C/c2ccc(O)c(O)c2)o1
inactive: [5] 0.159 | [6] 0.05 | [7] 0.0405 | [8] 0.104

Oc1ccc(/C=C/c2cc(O)cc(O)c2)cc1
inactive: [9] 0.0131 | [10] 0.0367 | [1] 0.0839 | [2] 0.0347 | [11] -0.0479 | [12] 0.0776 | [13] 0.0102 | [14] 0.0306 | [3] 0.127 | [4] 0.2 | [15] -0.00513 | [16] 0.017 | [17] -0.0335 | [18] 0.0785 | [20] 0.0525
active: [5] -1.5 | [6] -1.81 | [7] -2.99 | [8] -3.07 | [19] -0.23

Oc1cc(O)cc(/C=C/c2ccc(O)c(O)c2)c1
active: 25 µM, library screen: screen1, EWS-FLI1 expression: high (no doxycycline) -0.42
inactive: 0.025 µM, library screen: screen1, EWS-FLI1 expression: high (no doxycycline) 0.0929 | 0.025 µM, library screen: screen1, EWS-FLI1 expression: low (doxycycline-induced shRNA knockdown) 0.00184 | [1] 0.117 | [2] 0.0696 | [5] -0.0238 | [6] 0.0864 | [3] 0.0516 | [4] 0.151 | [7] 0.187 | [8] 0.0106 | 25 µM, library screen: screen1, EWS-FLI1 expression: low (doxycycline-induced shRNA knockdown) 0.162
